# Assay outcomes deposited in PubChem by Milwaukee Institute for Drug Discovery.
# Cy5 interf NS3h = counter-screen for HCV NS3 helicase inhibitors: fluorescence interference | Cy5-dT15 DNA with NS3h; actives lie on both sides; signal over control mean, under 1 quenches | fluorescence interference ratio at 100 µM | hit rate 6% among 16,000;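 active = compound fluorescence over control fluorescence at most 0.8, a quencher, or at least a set upper limit, an enhancer; inactive = ratio between 0.8 and the set upper limit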
# HCV NS3h FP = hepatitis C NS3 helicase inhibition, primary screen; NS3h Cy5-dT15 DNA binding, fluorescence polarization; inhibition, % at 100 µM; hit rate 1.6% among 16,000; AID 687043;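 active = inhibition above the average over every tested compound plus 3 SD, cut at about 40% in these data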
# NS3h confirm = confirmation of hepatitis C virus NS3 helicase inhibitors; inhibition, % at 100 µM; NS3h binding to Cy5-dT15 DNA, fluorescence polarization; hit rate 20% among 240; shares compounds with HCV NS3h FP; AID 720485;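 active = percent inhibition of 50% or more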
# SSB-DNA FP CB = E. coli SSB-DNA binding inhibition, NS3h counter-screen. E. coli SSB binding Cy5-dT15, fluorescence polarization. inhibition, % at 100 µM. hit rate 40% among 240. shares compounds with HCV NS3h FP;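 active = inhibition of at least 50%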;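 also: displacers lower Cy5 polarization so higher inhibition means more SSB displaced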
# Target sequence (P0AGE0 whole entry, looked up): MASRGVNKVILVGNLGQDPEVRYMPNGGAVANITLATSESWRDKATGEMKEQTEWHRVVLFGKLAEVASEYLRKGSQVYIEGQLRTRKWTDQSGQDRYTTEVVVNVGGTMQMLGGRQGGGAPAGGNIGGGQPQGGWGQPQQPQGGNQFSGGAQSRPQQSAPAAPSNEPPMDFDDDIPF
# Cy5 SSB fluor CB = Cy5 fluorescence interference in NS3h counter-screen; hit rate 8% among 240; fluorescence interference ratio at 100 µM; shares compounds with HCV NS3h FP; Cy5-dT15/E. coli SSB fluorescence interference; actives lie on both sides;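 active = fluorescence interference ratio at or above 1.2, signal boosting, or at or below 0.8, signal quenching; inactive = ratio between 0.8 and 1.2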;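 also: ratio of compound well signal to mean negative control signal so 1 means no effect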
# Cy5 fluor confirm = Cy5 fluorescence interference, confirmation counter-screen | shares compounds with HCV NS3h FP | Cy5-dT15 DNA/NS3h fluorescence interference counterscreen | fluorescence interference ratio at 100 µM, hits read low | hit rate 44% among 240 | AID 720489;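 active = fluorescence interference ratio at or below 0.8 quencher or at or above a set limitenhancer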;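 also: ratio of compound fluorescence to mean of negative controls so 1 means no interference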
# Numbers without * were called inactive; nt = no result shown. Rows were chosen to be rich in hits. Some 7.6% of all compounds tested hit in one or more screens of this group.
SMILES,Cy5 interf NS3h,HCV NS3h FP,NS3h confirm,SSB-DNA FP CB,Cy5 SSB fluor CB,Cy5 fluor confirm
Cc1ccc(C)n1-c1cc(C(=O)O)ccc1O,1.4*,96*,85*,104*,0.94,1
COc1cc(NC(=O)c2cc3nc(-c4ccc5c(c4)OCO5)cc(C(F)(F)F)n3n2)c(OC)cc1Cl,1.1,10,nt,nt,nt,nt
COc1cccc(NC(=O)/C(=C/c2ccccc2)c2ccccc2)c1,1,14,nt,nt,nt,nt
CN(C)c1ccc(NS(=O)(=O)c2ccc(N3C(=O)CCC3=O)cc2)cc1,0.92,50*,32,61*,1.1,0.96
O=C1N=c2ccc(Br)cc2=C1c1sc(=S)n(C(Cc2ccccc2)C(=O)O)c1O (stereo not drawn),0.76*,76*,31,66*,0.75*,0.84
COC(=O)CN1C(=O)/C(=C/c2cc(OC)ccc2OC)SC1=S,1,10,nt,nt,nt,nt
O=C(Oc1ccccc1C(=S)N1CCOCC1)c1ccc([N+](=O)[O-])cc1,0.89,2,nt,nt,nt,nt
CCOC(=O)Nc1cc([N+](=O)[O-])ccc1Cl,0.98,19,nt,nt,nt,nt
C/C(=N/N=C1\NC(=O)C(CC(=O)Nc2ccccc2C(F)(F)F)S1)c1ccc([N+](=O)[O-])cc1 (stereo not drawn),1,10,nt,nt,nt,nt
O=C1C(=O)N(c2nccs2)C(c2cccc(Br)c2)C1=C(O)c1ccc(Cl)cc1 (stereo not drawn),0.82,12,nt,nt,nt,nt
COC(=O)c1ccccc1NC(=O)CSC(N)=O,0.94,24,nt,nt,nt,nt
O=C(O)CCN1C(=O)c2ccc(C(=O)c3cccc([N+](=O)[O-])c3)cc2C1=O,0.88,-8,nt,nt,nt,nt
COc1ccc(OC)c(NC(=O)C(=O)NCc2ccc(C)cc2)c1,1.1,15,nt,nt,nt,nt
Cc1ccc(-n2c(=O)c3cc4c(=O)n(-c5ccc(C)c(C)c5)c(=O)c4c(C(=O)c4ccccc4)c3c2=O)cc1C,1.1,10,nt,nt,nt,nt
O=C1N=c2ccccc2=C1N=Nc1nc(O)c(-c2c(O)[nH]c3ccccc23)s1,0.4*,124*,14,32,0.76*,0.73*
O=S(=O)(Oc1cccc2ccccc12)c1cc(Cl)ccc1Cl,1,12,nt,nt,nt,nt
Cc1ccc(C)n1-c1ccc(OCC(=O)O)cc1,1.4*,82*,78*,95*,0.92,0.83
COC(=O)c1cc(C(=O)NC2CCSC2=O)cc([N+](=O)[O-])c1 (stereo not drawn),1,0,nt,nt,nt,nt
CC(N=C(NS(=O)(=O)c1ccccc1)c1ccccc1)C(=O)O (stereo not drawn),1,-15,nt,nt,nt,nt
O=C(Nc1ccc2c(c1)OCO2)c1nn2c(c1Cl)NC(c1ccc(Br)cc1)CC2C(F)(F)F (stereo not drawn),0.92,4,nt,nt,nt,nt
Cc1ccc(S(=O)(=O)NCCOc2ccccc2)cc1[N+](=O)[O-],0.93,13,nt,nt,nt,nt
Cc1c(Cl)cccc1NC1CS(=O)(=O)CC1O (stereo not drawn),1.1,3,nt,nt,nt,nt
CC(=O)Nc1ccc(/C=C(\C#N)c2nc(-c3ccc([N+](=O)[O-])cc3)cs2)cc1,0.98,6,nt,nt,nt,nt
CN(C)/C=C/C=C/C=C1\CCC/C(=C\C=C\N(C)C)C1=O,0.91,55*,40,110*,0.86,0.96
CC(=O)c1cccc(Nc2cc(C)nc3ncnn23)c1,0.88,2,nt,nt,nt,nt
SMILES,Cy5 interf NS3h,HCV NS3h FP,NS3h confirm,SSB-DNA FP CB,Cy5 SSB fluor CB,Cy5 fluor confirm
O=C(CN1C(=O)/C(=C/c2cccc(Br)c2)SC1=S)Nc1ccccn1,0.97,10,nt,nt,nt,nt
COCCCn1c(O)c(C2=c3ccccc3=NC2=O)sc1=S,1,20,nt,nt,nt,nt
CCCCCNC(=O)c1ccc(C(=O)NCCCCC)cc1,0.99,4,nt,nt,nt,nt
O=C(Nc1ccc(Cl)c(Cl)c1)Nc1nnc(CSCc2ccccc2F)s1,0.99,6,nt,nt,nt,nt
CC(=O)Nc1ccc(-c2nc3ccc(-c4ccc5nc(-c6ccc(NC(C)=O)cc6)oc(=O)c5c4)cc3c(=O)o2)cc1,1,56*,4,47,0.97,1
O=C(Nc1cccc(Oc2ccc3c(c2)C(=O)N(c2ccccc2)C3=O)c1)c1ccc([N+](=O)[O-])cc1,1,13,nt,nt,nt,nt
CCOc1ccc(N2C(=O)NC(=O)/C(=C\c3ccc(OCc4cccc(C(=O)O)c4)cc3)C2=O)cc1,1.1,28,nt,nt,nt,nt
O=C(CCNc1ccc(F)cc1)c1cccs1,1.1,11,nt,nt,nt,nt
COc1cc(NC(=O)COc2cccc3ccccc23)cc(OC)c1,0.99,7,nt,nt,nt,nt
C=CCN1C(=O)NC(=O)/C(=C/C=C/c2ccco2)C1=O,1.3*,78*,46,41,1.1,0.76*
CCOC(=O)c1cccc(N2C(=O)C=CC2=O)c1,0.94,55*,34,10,0.96,0.86
N/C(Cc1ccc([N+](=O)[O-])cc1)=N/OC(=O)c1ccc2ccccc2c1,0.97,0,nt,nt,nt,nt
COc1ccc(NS(=O)(=O)c2ccc(NC(=S)NC(=O)c3sc4cc(F)ccc4c3Cl)cc2)nn1,0.98,63*,14,8,1,0.76*
CCOC(=O)/C(C#N)=C\c1ccc(F)cc1,1,-7,nt,nt,nt,nt
Cc1ccc(C=C2C(=O)NC(=S)N(c3ccccc3Cl)C2=O)o1,0.96,60*,31,78*,1,0.79*
O=C1N=c2ccc([N+](=O)[O-])cc2=C1c1sc(NS(=O)(=O)c2ccccc2)nc1O,1,41*,15,101*,0.87,0.75*
Cc1cccc(/C=N\N2CCN(Cc3ccccc3Cl)CC2)c1,0.92,12,nt,nt,nt,nt
O=C1NC(=O)N(c2cccc(Cl)c2)C(=O)/C1=C/c1ccc(O)c(Cl)c1,0.99,12,nt,nt,nt,nt
CC(C)(C)c1cc(C(F)(F)F)nc(NC(=O)NS(=O)(=O)c2ccccc2Cl)n1,0.94,6,nt,nt,nt,nt
O=C(c1nn2c(c1Cl)NC(c1ccccc1)CC2C(F)(F)F)N1CCN(c2ccc(F)cc2)CC1 (stereo not drawn),0.99,28,nt,nt,nt,nt
Cc1ccc(N2C(=O)NC(=O)/C(=C\c3ccc(-c4ccc(C)c([N+](=O)[O-])c4)o3)C2=O)cc1,1.1,61*,2,24,0.96,0.89
COc1ccc(Br)cc1C(=O)Nc1ccc(Cl)cn1,0.98,-4,nt,nt,nt,nt
COc1ccc2occ(C(=O)c3ccccc3Cl)c(=O)c2c1,1,57*,26,8,0.99,0.88
CCc1ccc(NC(=O)C2CC(=O)N(c3ccc(Br)cc3)C2)cc1 (stereo not drawn),1,14,nt,nt,nt,nt
O=C1c2ccccc2-c2onc3ccc(N4CCCCC4)c1c23,1.1,52*,25,71*,1.2*,0.79*
SMILES,Cy5 interf NS3h,HCV NS3h FP,NS3h confirm,SSB-DNA FP CB,Cy5 SSB fluor CB,Cy5 fluor confirm
O=C(Nc1cc(Cl)cc(Cl)c1)c1cc2ccccc2o1,1,28,nt,nt,nt,nt
O=C(O)CCn1c(O)c(C2=c3cc([N+](=O)[O-])ccc3=NC2=O)sc1=S,0.94,28,9,28,0.93,0.77*
COc1ccc(OC)c(N2C(=O)NC(=O)/C(=C/C=C/c3ccccc3)C2=O)c1,0.92,49*,21,32,0.98,0.83
O=C(Nc1ccc(Oc2ccccc2)cc1)c1ccc([N+](=O)[O-])cc1,1,2,nt,nt,nt,nt
CCOc1cc(/C=C2/SC(=S)NC2=O)cc(Br)c1OCc1ccc(F)cc1,1,83*,8,24,0.94,0.98
O=C(Nc1ccc(NC(=O)c2ccccc2Br)cc1)c1ccccc1Br,0.96,9,nt,nt,nt,nt
COc1nsnc1NS(=O)(=O)c1ccc(NC(=S)NC(=O)c2sc3cc(F)ccc3c2Cl)cc1,1,94*,38,5,1,0.76*
NC(=O)N=Nc1c(O)[nH]c2ccccc12,0.85,12,nt,nt,nt,nt
CCOC(=O)C1=C(c2ccccc2)OC(N(C)C)C(c2ccccc2)=C1 (stereo not drawn),0.93,9,nt,nt,nt,nt
